# Assay results reported in PubChem BioAssay (NCATS).
# Records with an inconclusive call do not appear. The source made the active and inactive calls. Unless noted, the call rests on the fitted dose curve; in most records, active means well fitted cell-killing curve with a large enough effect; inconclusive means small, poorly fitted or top-dose-only effect, or effect the other way; inactive means no such curve, though single readings can be large or run the other way.
# What was measured:
# [1] = Quantitative High-Throughput drug screen in 47 multiple myeloma cell lines against the NCATS MIPE library collection: OCIMY5_PLB cell viability assay (AID 1918988); further: nearly all actives have a fitted effect of over 65% in size; further: potency means the concentration at half of the fitted maximal effect
# How it was run: (§1)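 MIPE 4.0 approved/investigational drugs; 500 cells/well; 48 h 37 °C humidified 5% CO2; CTG luminescence readout; DMSO = 100%, media = 0% viability.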
# [2] = Quantitative High-Throughput drug screen in 47 multiple myeloma cell lines against the NCATS MIPE library collection: OPM1_PLB cell viability assay (AID 1918989); further: potency means the concentration at half of the fitted maximal effect; nearly all actives have a fitted effect of over 40% in size
# How it was run: as §1
# [3] = Quantitative High-Throughput drug screen in 47 multiple myeloma cell lines against the NCATS MIPE library collection: SKMM1_PLB cell viability assay (AID 1919863); conditions: SKMM1 myeloma viability, CellTiter-Glo ATP, 48 h; viability: stronger effect = lower value; further: nearly all actives have a fitted effect of over 35% in size; further: potency means the concentration at half of the fitted maximal effect
# How it was run: as §1
# [4] = Quantitative High-Throughput drug screen in 47 multiple myeloma cell lines against the NCATS MIPE library collection: U266_ATCC cell viability assay (AID 1919864); further: nearly all actives have a fitted effect of over 35% in size; further: potency means the concentration at half of the fitted maximal effect;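 on viability (% of DMSO control): 0% = media-only wells without cells and 100% = DMSO-only wells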
# How it was run: as §1
# [5] = Quantitative High-Throughput drug screen in 47 multiple myeloma cell lines against the NCATS MIPE library collection: XG6_PLB cell viability assay (AID 1919865); further: nearly all actives have a fitted effect of over 40% in size; further: potency means the concentration at half of the fitted maximal effect
# How it was run: as §1
# [6] = Quantitative High-Throughput drug screen in 47 multiple myeloma cell lines against the NCATS MIPE library collection: VP6_DJ cell viability assay (AID 1919867); further: nearly all actives have a fitted effect of over 40% in size; further: potency means the concentration at half of the fitted maximal effect
# How it was run: as §1
# [7] = Quantitative High-Throughput drug screen in 47 multiple myeloma cell lines against the NCATS MIPE library collection: UTMC2_PLB cell viability assay (AID 1919868); conditions: CellTiter-Glo ATP luminescence, 48 h; viability (% of DMSO control): at 45.8 µM (top of the series); further: potency means the concentration at half of the fitted maximal effect; nearly all actives have a fitted effect of over 55% in size
# How it was run: as §1
# [8] = Quantitative High-Throughput drug screen in 47 multiple myeloma cell lines against the NCATS MIPE library collection: PE2_PLB cell viability assay (AID 1919869); further: nearly all actives have a fitted effect of over 35% in size; further: potency means the concentration at half of the fitted maximal effect
# How it was run: as §1
# [9] = Quantitative High-Throughput drug screen in 47 multiple myeloma cell lines against the NCATS MIPE library collection: PCM6_Riken cell viability assay (AID 1919870); further: nearly all actives have a fitted effect of over 30% in size; further: potency means the concentration at half of the fitted maximal effect
# How it was run: as §1
# [10] = Quantitative High-Throughput drug screen in 47 multiple myeloma cell lines against the NCATS MIPE library collection: KMS11_JCRBsus cell viability assay (AID 1919873); further: nearly all actives have a fitted effect of over 50% in size; further: potency means the concentration at half of the fitted maximal effect
# How it was run: as §1
# [11] = Quantitative High-Throughput drug screen in 47 multiple myeloma cell lines against the NCATS MIPE library collection: KMS28BM_JCRB cell viability assay (AID 1919874); further: nearly all actives have a fitted effect of over 35% in size; further: potency means the concentration at half of the fitted maximal effect
# How it was run: as §1
# [12] = qHTS drug screen for cell cycle checkpoint inhibitors in PARPi-resistant BRCA-mutant ovarian cancer cell lines. (AID 1963452; calls by dose curve); conditions: PEO1/OlaR viability, CellTiter-Glo luminescence, 96 h, stronger effect = lower value
# How it was run: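 PEO1, PEO4 and PEO1/OlaR ovarian cancer cells, 600 per well, exposed 96 h at 37C to a dilution series. Viability read by CellTiter-Glo luminescence, normalized to DMSO and empty wells; activity summarized as Z-AUC.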
# [13] = Quantitative High-Throughput drug screen in 47 multiple myeloma cell lines against the NCATS MIPE library collection: RPMI8226_ATCC cell viability assay (AID 1919871); further: nearly all actives have a fitted effect of over 30% in size; further: potency means the concentration at half of the fitted maximal effect
# How it was run: as §1
# [14] = Quantitative High-Throughput drug screen in 47 multiple myeloma cell lines against the NCATS MIPE library collection: OPM2_DSMZ cell viability assay (AID 1919872); further: nearly all actives have a fitted effect of over 30% in size; further: potency means the concentration at half of the fitted maximal effect
# How it was run: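 Approved and investigational drugs from MIPE 4.0 were added by pin tool to 500 cells per well. After 48 hours at 37C, ATP-based CellTiter-Glo luminescence indicated remaining viability.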
# [15] = Quantitative High-Throughput drug screen in 47 multiple myeloma cell lines against the NCATS MIPE library collection: XG1_PLB cell viability assay (AID 1919866); further: nearly all actives have a fitted effect of over 35% in size; further: potency means the concentration at half of the fitted maximal effect
# How it was run: as §1
# [16] = qHTS for identification of novel therapeutic agents for treatment of microphthalmiaassociated transcription factor (MiT) renal cell carcinoma (RCC) (AID 1963991; calls by dose curve; further: potency means the concentration at half of the fitted maximal effect); conditions: CellTiter-Glo, 48 h; for z-score: stronger effect = lower value
# How it was run: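 Curves over 11 concentrations were fitted to CellTiter-Glo luminescence, scaled between empty wells (0%) and DMSO (100%) viability. Cells were UOK109, UOK124 and UOK145 TFE3-fusion RCC lines at 500/well, exposed 48 hours at 37 C.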
# [17] = measured here: PEO1 parental Z-AUC
# [18] = TFE3-RCC UOK109 viability, measured here: UOK109 Z-AUC
# [19] = TFE3-RCC viability, measured here: UOK124 Z-AUC
# [20] = TFE3-RCC viability, measured here: UOK145 Z-AUC
smiles,measurement,setting,value
CN1CCN(c2ccc([N+](=O)[O-])c3no[n+]([O-])c23)CC1,Potency,[1],16.6 µM (active)
same,Potency,[2],18.7 µM (active)
same,Potency,[3],18.7 µM (active)
same,Potency,[4],18.7 µM (active)
same,Potency,[5],20.9 µM (active)
same,Potency,[6],14.8 µM (active)
same,Potency,[7],18.7 µM (active)
same,Potency,[8],23.5 µM (active)
same,Potency,[9],5.9 µM (active)
same,Potency,[10],23.5 µM (active)
same,Potency,[11],18.7 µM (active)
same,Z-AUC,[12],1.21 (inactive)
same,Z-AUC,[12]; [17],1.82
same,Z-AUC,[12]; measured here: PEO4 Z-AUC,1.04
COC[C@H]1OC(=O)c2coc3c2[C@@]1(C)C1=C(C3=O)[C@@H]2CC[C@H](O)[C@@]2(C)C[C@@H]1OC(C)=O,Potency,[1],10.5 µM (active)
same,Potency,[2],0.332 µM (active)
same,Potency,[3],7.43 µM (active)
same,Potency,[4],16.6 µM (active)
same,Potency,[5],4.18 µM (active)
same,Potency,[6],1.87 µM (active)
same,Potency,[7],0.296 µM (active)
same,Potency,[8],0.743 µM (active)
same,Potency,[13],2.96 µM (active)
same,Potency,[14],1.87 µM (active)
same,Potency,[10],1.66 µM (active)
same,Potency,[11],9.35 µM (active)
O=C(Nc1ccncc1)C(=O)c1cn(Cc2ccc(Cl)cc2)c2ccccc12,Potency,[1],0.0372 µM (active)
same,Potency,[2],0.0526 µM (active)
same,Potency,[3],0.418 µM (active)
same,Potency,[4],inactive
same,Potency,[15],0.0066 µM (active)
same,Potency,[6],0.0235 µM (active)
same,Potency,[7],0.0132 µM (active)
same,Potency,[9],0.0059 µM (active)
same,Potency,[14],0.105 µM (active)
same,Potency,[10],0.0053 µM (active)
same,Potency,[11],0.0047 µM (active)
same,Z-AUC,[12],-0.51 (inactive)
same,Z-AUC,[12]; [17],-1.11
same,Z-AUC,[12]; measured here: PEO4 Z-AUC,-0.872
same,Potency,[16]; TFE3-RCC UOK109 viability,0.469 µM (active)
same,z-score,[16]; [18],-1.08
same,z-score,[16]; [19],-1.43
same,z-score,[16]; [20],-1.01
CCN1CCN(C(=O)Cc2ccc(Nc3ncc(F)c(Nc4ccc(C(=O)Nc5ccccc5Cl)cc4)n3)cc2)CC1,Potency,[1],2.64 µM (active)
same,Potency,[2],5.26 µM (active)
same,Potency,[3],9.35 µM (active)
same,Potency,[4],7.43 µM (active)
same,Potency,[5],0.743 µM (active)
same,Potency,[15],1.18 µM (active)
same,Potency,[6],2.64 µM (active)
same,Potency,[7],1.32 µM (active)
same,Potency,[9],2.96 µM (active)
same,Potency,[13],18.7 µM (active)
same,Potency,[14],6.62 µM (active)
same,Potency,[10],0.743 µM (active)
same,Potency,[11],1.87 µM (active)
same,Z-AUC,[12],0.278 (inactive)
same,Z-AUC,[12]; [17],-0.415
same,Z-AUC,[12]; measured here: PEO4 Z-AUC,-1.09
c1ccc(CCCN2CCN(CCOC(c3ccccc3)c3ccccc3)CC2)cc1,Potency,[1],20.9 µM (active)
same,Potency,[2],20.9 µM (active)
same,Potency,[3],20.9 µM (active)
same,Potency,[4],23.5 µM (active)
same,Potency,[15],20.9 µM (active)
same,Potency,[8],18.7 µM (active)
same,Potency,[14],26.4 µM (active)
same,Potency,[10],20.9 µM (active)
same,Potency,[11],20.9 µM (active)
O=c1[nH]c2ccc(Cl)cc2c(N[C@@H]2CN3CCC2CC3)c1-c1nc2ccccc2[nH]1,Potency,[1],0.0833 µM (active)
same,Potency,[2],0.0526 µM (active)
same,Potency,[3],4.69 µM (active)
same,Potency,[4],5.9 µM (active)
same,Potency,[5],0.0372 µM (active)
same,Potency,[15],0.264 µM (active)
same,Potency,[6],0.132 µM (active)
same,Potency,[7],0.332 µM (active)
same,Potency,[8],0.0743 µM (active)
same,Potency,[9],0.166 µM (active)
same,Potency,[13],5.9 µM (active)
same,Potency,[14],5.9 µM (active)
same,Potency,[10],0.235 µM (active)
same,Potency,[11],1.32 µM (active)
same,Z-AUC,[12],-1.21 (inactive)
same,Z-AUC,[12]; [17],-1.35
same,Z-AUC,[12]; measured here: PEO4 Z-AUC,-1.24
N=c1c2c(-c3ccccc3)c(-c3ccccc3)n(Cc3ccccc3)c2ncn1C1CCC(O)CC1 (stereo not drawn),Potency,[1],11.8 µM (active)
same,Potency,[2],3.32 µM (active)
same,Potency,[3],16.6 µM (active)
same,Potency,[4],4.69 µM (active)
same,Potency,[6],0.0935 µM (active)
same,Potency,[8],4.69 µM (active)
same,Potency,[13],14.8 µM (active)
same,Potency,[14],5.9 µM (active)
same,Potency,[10],2.09 µM (active)
same,Potency,[11],3.32 µM (active)
same,Z-AUC,[12],0.292 (inactive)
same,Z-AUC,[12]; [17],-0.41
same,Z-AUC,[12]; measured here: PEO4 Z-AUC,-0.216
COC1=C[C@@H]2[C@@H]3Cc4ccc(OC)c(O)c4[C@]2(CCN3C)CC1=O,Potency,[1],1.66 µM (active)
same,Potency,[2],9.35 µM (active)
same,viability,[3],132% (inactive)
same,Potency,[4],2.35 µM (active)
same,Potency,[15],1.32 µM (active)
same,Potency,[6],2.35 µM (active)
same,Potency,[7],4.69 µM (active)
same,Potency,[8],9.35 µM (active)
same,Z-AUC,[12],0.716 (inactive)
same,Z-AUC,[12]; [17],0.742
same,Z-AUC,[12]; measured here: PEO4 Z-AUC,0.886
COCC1(CO)C(=O)C2CCN1CC2 (stereo not drawn),Potency,[1],2.64 µM (active)
same,Potency,[2],2.09 µM (active)
same,Potency,[3],6.62 µM (active)
same,Potency,[4],2.96 µM (active)
same,Potency,[15],20.9 µM (active)
same,Potency,[6],4.18 µM (active)
same,Potency,[7],11.8 µM (active)
same,Potency,[14],11.8 µM (active)
same,Potency,[10],7.43 µM (active)
same,Potency,[11],23.5 µM (active)
same,Z-AUC,[12],0.503 (inactive)
same,Z-AUC,[12]; [17],0.336
same,Z-AUC,[12]; measured here: PEO4 Z-AUC,0.128
CCOC(=O)c1cncn1[C@H](C)c1ccccc1,Potency,[1],inactive
same,Potency,[3],7.43 µM (active)
same,Potency,[4],inactive
same,Potency,[5],inactive
same,Potency,[6],inactive
same,Potency,[8],inactive
same,Potency,[9],inactive
same,Potency,[14],inactive
same,Potency,[11],inactive
same,z-score,[16]; [18],1.85
same,z-score,[16]; [19],0.442
same,z-score,[16]; [20],0.512
c1ccc2c(CN3CCNCC3)cccc2c1,Potency,[1],inactive
same,viability,[3],106% (inactive)
same,Potency,[4],inactive
same,Potency,[15],inactive
same,Potency,[13],inactive
same,Potency,[14],inactive
same,Potency,[10],inactive
same,Z-AUC,[12],-0.771 (inactive)
same,Z-AUC,[12]; [17],-0.119
same,Z-AUC,[12]; measured here: PEO4 Z-AUC,-0.706
same,z-score,[16]; [18],0.545
same,z-score,[16]; [19],0.291
same,z-score,[16]; [20],0.833
